# Columns and labels:
# Test in all cases: DAPPL (digital affinity profiling via proximity ligation, sequencing); 10 mM Tris-HCl pH 7.5, 50 mM NaCl, 1 mM DTT, 4% glycerol, room temperature, 30 min; GST-TFs on glutathione beads, 16-mer random dsDNA library, 0.1% formaldehyde crosslink after washing; high values mean tight binding
# Conditions in all cases: protein: recombinant; tags: N-terminal GST; dsDNA, one strand shown
# [1] = biological target: ETV5 (Homo sapiens, UniProt P41161 1-510)
# In short: (§1)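 Binding signal is each hexamer's read frequency for a factor divided by its frequency in the tag-only sample. The factors were GST-fused human transcription factors from yeast, captured on glutathione beads, DNA-barcoded and pooled with that sample. Pools were incubated with 200 nmole of a random double-stranded 16-mer DNA library in Tris/NaCl/DTT/glycerol buffer at room temperature for 30 min, then washed, crosslinked with 0.1% formaldehyde, proximity-ligated with BsaI/T4 ligase (1 h, 37 °C), PCR-amplified and sequenced on an Illumina NextSeq500.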
# [2] = biological target: T1, ETV7 (Homo sapiens, UniProt Q9Y603 1-341)
# T1 sequence: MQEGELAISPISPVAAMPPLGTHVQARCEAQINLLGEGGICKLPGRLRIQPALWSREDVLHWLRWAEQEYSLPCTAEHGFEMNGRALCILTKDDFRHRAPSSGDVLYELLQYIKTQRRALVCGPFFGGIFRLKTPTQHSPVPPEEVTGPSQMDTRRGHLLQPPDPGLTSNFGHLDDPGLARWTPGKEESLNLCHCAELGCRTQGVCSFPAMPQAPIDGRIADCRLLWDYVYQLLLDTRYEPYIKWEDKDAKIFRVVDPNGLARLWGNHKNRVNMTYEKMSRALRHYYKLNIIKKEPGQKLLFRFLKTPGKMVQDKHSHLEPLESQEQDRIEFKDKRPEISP
# In short: as §1
# [3] = biological target: T2, ELK1 (Homo sapiens, UniProt P19419 1-428)
# T2 sequence: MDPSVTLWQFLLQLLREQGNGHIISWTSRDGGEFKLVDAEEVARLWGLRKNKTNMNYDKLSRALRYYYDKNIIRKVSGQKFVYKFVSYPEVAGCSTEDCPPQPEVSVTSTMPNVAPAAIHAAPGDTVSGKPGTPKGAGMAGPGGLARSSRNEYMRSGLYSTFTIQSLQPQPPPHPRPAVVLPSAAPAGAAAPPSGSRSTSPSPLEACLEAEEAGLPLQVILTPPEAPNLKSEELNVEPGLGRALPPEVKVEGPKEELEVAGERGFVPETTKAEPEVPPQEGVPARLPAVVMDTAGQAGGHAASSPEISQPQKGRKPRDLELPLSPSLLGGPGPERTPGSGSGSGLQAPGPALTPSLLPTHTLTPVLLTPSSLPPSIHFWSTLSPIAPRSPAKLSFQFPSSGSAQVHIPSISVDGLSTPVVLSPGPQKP
# In short: as §1
# [4] = biological target: T3, GABPA (Homo sapiens, UniProt Q06546 1-454)
# T3 sequence: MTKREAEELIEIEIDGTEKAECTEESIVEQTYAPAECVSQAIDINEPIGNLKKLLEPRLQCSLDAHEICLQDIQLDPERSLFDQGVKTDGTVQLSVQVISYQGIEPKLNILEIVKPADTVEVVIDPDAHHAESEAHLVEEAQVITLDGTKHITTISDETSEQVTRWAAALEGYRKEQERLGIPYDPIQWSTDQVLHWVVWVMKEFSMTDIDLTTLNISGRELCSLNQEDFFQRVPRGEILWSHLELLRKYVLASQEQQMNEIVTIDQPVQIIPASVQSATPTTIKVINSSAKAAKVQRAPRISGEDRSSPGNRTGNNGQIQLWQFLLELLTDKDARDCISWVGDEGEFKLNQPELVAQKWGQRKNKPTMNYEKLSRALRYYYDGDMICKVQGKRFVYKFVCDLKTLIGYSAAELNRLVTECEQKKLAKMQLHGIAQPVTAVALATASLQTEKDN
# In short: as §1
# [5] = biological target: T4, ERG (Homo sapiens, UniProt P11308 1-479)
# T4 sequence: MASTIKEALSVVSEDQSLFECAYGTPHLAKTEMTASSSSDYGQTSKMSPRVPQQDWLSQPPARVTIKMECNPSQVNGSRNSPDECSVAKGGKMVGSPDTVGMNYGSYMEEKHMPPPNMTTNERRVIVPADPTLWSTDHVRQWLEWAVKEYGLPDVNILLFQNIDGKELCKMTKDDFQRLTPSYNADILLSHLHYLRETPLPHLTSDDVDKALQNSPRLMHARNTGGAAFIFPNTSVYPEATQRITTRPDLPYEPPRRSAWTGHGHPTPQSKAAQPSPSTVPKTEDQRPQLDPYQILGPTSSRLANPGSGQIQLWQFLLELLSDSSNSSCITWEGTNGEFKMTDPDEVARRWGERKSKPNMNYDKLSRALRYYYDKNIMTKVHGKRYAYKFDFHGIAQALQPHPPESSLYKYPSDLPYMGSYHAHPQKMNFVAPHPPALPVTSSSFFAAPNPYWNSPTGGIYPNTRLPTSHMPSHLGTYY
# In short: as §1
# [6] = biological target: ELF1 (Homo sapiens, UniProt P32519 1-619)
# ELF1, sequence (P32519 whole entry): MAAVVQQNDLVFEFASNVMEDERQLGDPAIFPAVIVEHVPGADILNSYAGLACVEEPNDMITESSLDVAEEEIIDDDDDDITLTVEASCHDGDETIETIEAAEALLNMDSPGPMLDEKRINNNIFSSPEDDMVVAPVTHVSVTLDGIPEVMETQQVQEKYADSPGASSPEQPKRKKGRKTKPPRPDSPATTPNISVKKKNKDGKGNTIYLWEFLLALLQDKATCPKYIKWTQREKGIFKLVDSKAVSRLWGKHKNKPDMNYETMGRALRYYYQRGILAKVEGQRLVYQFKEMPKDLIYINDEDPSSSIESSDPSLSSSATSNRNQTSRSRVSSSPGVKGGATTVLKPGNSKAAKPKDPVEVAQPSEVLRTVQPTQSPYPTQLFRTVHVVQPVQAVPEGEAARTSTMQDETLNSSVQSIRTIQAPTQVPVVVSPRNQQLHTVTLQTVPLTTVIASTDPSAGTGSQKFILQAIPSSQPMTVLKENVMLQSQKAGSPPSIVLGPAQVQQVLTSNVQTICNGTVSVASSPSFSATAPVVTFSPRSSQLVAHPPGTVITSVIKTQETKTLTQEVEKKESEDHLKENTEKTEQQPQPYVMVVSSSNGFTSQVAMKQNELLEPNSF
# In short: as §1
# [7] = biological target: T5, EHF (Homo sapiens, UniProt Q9NZC4 1-300)
# T5 sequence: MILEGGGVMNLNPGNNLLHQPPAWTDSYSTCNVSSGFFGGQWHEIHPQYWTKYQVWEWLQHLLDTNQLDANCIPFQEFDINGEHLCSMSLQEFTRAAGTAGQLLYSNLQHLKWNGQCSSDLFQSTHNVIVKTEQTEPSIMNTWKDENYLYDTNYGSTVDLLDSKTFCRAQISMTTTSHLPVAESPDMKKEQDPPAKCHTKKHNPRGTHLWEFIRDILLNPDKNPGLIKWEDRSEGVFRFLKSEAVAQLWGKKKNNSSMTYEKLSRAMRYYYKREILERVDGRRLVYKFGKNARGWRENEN
# In short: as §1
# [8] = biological target: SPIB (Homo sapiens, UniProt Q01892 1-262)
# SPIB, sequence (Q01892 whole entry): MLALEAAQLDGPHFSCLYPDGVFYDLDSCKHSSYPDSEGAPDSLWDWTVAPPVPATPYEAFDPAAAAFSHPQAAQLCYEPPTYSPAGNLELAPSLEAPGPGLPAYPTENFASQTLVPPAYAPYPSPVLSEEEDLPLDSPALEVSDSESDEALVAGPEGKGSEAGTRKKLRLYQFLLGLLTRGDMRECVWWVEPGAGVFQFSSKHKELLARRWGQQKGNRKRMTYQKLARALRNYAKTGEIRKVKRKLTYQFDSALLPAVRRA
# In short: as §1
# [9] = biological target: T6, FEV (Homo sapiens, UniProt Q99581 1-238)
# T6 sequence: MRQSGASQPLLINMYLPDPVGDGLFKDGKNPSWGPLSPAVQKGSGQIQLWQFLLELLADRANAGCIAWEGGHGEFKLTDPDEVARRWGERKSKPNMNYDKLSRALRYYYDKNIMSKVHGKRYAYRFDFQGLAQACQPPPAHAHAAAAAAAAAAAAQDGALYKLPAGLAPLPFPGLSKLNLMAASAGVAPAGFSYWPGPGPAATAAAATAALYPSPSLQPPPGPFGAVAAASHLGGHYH
# In short: as §1
# [10] = biological target: ELF4 (Homo sapiens, UniProt Q99607 1-663)
# ELF4, sequence (Q99607 whole entry): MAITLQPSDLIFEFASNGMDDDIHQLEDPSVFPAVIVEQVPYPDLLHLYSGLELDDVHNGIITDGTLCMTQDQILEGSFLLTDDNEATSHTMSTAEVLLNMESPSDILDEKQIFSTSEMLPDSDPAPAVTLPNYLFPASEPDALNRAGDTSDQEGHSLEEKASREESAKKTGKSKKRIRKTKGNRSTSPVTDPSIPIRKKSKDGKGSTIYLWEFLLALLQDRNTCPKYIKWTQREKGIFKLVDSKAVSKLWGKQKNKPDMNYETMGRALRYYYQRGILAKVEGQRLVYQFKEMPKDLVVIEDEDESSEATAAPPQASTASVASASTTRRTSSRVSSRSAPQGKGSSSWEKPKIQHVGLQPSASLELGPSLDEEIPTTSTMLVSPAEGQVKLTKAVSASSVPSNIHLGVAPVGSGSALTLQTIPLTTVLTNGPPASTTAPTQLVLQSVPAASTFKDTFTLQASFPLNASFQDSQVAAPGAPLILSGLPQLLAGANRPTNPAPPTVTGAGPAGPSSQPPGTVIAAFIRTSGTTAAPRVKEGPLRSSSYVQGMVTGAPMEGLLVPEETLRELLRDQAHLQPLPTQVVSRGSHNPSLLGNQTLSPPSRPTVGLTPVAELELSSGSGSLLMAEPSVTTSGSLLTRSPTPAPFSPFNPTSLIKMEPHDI
# In short: as §1
# [11] = biological target: T7, ELF3 (Homo sapiens, UniProt P78545 1-371)
# T7 sequence: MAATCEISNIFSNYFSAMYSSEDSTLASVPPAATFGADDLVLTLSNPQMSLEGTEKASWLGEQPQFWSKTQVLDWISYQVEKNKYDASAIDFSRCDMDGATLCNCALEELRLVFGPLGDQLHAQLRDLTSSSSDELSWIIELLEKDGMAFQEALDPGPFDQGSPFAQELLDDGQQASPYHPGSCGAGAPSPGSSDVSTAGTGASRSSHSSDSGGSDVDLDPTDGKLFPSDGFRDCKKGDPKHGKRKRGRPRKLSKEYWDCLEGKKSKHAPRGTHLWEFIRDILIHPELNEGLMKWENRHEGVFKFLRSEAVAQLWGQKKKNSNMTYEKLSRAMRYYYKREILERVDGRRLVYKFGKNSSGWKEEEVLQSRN
# In short: as §1
# [12] = biological target: ETV1 (Homo sapiens, UniProt P50549 1-477)
# ETV1, sequence (P50549 whole entry): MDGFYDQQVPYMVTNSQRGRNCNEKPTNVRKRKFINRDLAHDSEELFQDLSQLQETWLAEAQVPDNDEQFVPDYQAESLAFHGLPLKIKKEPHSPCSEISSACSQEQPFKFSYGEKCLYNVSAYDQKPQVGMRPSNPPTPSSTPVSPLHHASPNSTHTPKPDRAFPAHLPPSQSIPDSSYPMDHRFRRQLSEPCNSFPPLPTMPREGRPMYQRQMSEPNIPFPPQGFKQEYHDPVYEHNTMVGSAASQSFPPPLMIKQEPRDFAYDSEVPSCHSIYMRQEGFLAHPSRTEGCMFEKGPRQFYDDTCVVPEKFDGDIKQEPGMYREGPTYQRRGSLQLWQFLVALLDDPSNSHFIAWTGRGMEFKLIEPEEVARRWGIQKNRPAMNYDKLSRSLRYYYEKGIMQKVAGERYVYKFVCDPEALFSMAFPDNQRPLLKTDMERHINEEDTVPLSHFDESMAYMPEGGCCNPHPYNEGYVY
# In short: as §1
# [13] = biological target: T8, ERF (Homo sapiens, UniProt P50548 1-548)
# T8 sequence: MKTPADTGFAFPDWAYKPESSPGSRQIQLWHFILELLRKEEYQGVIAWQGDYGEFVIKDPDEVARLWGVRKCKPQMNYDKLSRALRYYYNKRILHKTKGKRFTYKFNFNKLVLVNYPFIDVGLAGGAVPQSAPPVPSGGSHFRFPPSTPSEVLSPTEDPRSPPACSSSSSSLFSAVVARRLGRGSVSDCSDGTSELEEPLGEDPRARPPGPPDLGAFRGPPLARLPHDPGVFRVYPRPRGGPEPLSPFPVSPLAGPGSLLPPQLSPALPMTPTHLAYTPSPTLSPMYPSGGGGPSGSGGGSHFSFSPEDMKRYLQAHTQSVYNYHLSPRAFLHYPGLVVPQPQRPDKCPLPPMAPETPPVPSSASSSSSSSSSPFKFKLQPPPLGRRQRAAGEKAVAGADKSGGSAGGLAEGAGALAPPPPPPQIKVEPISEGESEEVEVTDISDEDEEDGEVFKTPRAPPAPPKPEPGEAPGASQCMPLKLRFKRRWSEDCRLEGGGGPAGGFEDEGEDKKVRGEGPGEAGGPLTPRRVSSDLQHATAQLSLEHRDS
# In short: as §1
# [14] = biological target: T9, ETV3L (Homo sapiens, UniProt Q6ZN32 1-361)
# T9 sequence: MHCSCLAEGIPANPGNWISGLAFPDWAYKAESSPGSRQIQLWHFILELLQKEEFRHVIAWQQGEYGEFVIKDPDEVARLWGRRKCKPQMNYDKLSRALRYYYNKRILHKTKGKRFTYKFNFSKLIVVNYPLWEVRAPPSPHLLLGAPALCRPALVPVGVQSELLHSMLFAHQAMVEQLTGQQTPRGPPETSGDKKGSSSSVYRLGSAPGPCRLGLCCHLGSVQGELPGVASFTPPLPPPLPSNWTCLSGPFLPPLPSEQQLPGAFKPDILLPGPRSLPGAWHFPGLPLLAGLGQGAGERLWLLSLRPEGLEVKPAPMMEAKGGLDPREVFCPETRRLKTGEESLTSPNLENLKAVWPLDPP
# In short: as §1
# [15] = biological target: T10, SPDEF (Homo sapiens, UniProt O95238 1-335)
# T10 sequence: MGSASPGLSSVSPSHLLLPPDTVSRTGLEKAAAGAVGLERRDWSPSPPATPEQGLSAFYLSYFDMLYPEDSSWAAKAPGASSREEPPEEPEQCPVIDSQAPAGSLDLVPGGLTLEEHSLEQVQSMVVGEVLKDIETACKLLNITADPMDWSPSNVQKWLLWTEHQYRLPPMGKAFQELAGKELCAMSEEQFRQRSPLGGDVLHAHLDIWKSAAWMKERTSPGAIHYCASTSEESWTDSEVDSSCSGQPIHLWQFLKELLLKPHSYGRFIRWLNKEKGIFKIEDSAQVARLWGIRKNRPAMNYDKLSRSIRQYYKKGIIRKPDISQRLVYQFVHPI
# In short: as §1
# [16] = biological target: T11, ETV3 (Homo sapiens, UniProt P41162-2 1-143)
# T11 sequence: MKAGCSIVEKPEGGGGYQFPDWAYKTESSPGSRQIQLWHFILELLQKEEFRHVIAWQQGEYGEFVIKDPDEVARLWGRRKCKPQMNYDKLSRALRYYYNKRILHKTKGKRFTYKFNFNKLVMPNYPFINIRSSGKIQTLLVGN
# In short: as §1
# [17] = biological target: T12, ELK4 (Homo sapiens, UniProt P28324-2 1-405)
# T12 sequence: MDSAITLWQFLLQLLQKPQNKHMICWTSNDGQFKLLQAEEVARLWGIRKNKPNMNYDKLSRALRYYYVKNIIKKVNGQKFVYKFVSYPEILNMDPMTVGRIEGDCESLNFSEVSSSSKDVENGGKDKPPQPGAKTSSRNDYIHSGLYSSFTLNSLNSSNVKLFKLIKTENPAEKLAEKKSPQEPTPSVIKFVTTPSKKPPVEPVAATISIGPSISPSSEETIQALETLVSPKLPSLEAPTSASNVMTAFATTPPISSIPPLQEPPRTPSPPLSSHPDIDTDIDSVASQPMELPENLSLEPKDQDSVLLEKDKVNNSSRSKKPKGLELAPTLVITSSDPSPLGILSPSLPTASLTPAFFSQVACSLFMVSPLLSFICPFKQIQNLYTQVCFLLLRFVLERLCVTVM
# In short: as §1
# [18] = biological target: ETV6 (Homo sapiens, UniProt P41212 1-452)
# ETV6, sequence (P41212 whole entry): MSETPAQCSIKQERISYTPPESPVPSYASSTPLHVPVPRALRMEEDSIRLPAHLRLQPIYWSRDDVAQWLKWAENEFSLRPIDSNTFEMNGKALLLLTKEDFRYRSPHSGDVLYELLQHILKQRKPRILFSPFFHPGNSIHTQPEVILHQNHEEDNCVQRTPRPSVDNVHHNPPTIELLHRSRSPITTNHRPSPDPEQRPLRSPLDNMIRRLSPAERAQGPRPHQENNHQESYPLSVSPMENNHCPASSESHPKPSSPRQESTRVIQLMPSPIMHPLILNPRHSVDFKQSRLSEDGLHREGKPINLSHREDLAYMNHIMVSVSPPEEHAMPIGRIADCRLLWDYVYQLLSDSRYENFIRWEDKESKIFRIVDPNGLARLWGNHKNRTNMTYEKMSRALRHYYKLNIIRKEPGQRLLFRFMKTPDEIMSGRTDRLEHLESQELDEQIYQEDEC
# In short: as §1
# ETV5, sequence (P41161 whole entry, the tested form may be a part): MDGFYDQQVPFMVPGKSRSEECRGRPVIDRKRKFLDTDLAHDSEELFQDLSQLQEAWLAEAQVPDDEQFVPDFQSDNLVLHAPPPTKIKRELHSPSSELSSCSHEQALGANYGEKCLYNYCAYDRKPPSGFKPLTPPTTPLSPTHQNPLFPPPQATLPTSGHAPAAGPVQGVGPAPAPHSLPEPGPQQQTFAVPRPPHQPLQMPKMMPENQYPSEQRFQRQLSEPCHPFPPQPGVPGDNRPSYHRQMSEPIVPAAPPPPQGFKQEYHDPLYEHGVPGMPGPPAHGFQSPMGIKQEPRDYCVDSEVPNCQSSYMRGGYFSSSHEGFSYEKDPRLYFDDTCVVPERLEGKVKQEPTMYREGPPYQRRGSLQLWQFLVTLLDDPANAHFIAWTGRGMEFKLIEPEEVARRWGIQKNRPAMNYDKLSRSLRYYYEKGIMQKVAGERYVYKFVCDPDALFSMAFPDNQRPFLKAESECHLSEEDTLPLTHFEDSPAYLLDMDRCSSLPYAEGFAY
Sequence,binding signal [1],binding signal [2],binding signal [3],binding signal [4],binding signal [5],binding signal [6],binding signal [7],binding signal [8],binding signal [9],binding signal [10],binding signal [11],binding signal [12],binding signal [13],binding signal [14],binding signal [15],binding signal [16],binding signal [17],binding signal [18]
GCGAAA,"1.01 fold enrichment (6-mer frequency, TF over GST control)","1.04 fold enrichment (6-mer frequency, TF over GST control)",,,,,,,,,,,,,,,,
AGTCCC,"1.04 fold enrichment (6-mer frequency, TF over GST control)","1.07 fold enrichment (6-mer frequency, TF over GST control)","1.06 fold enrichment (6-mer frequency, TF over GST control)","1.03 fold enrichment (6-mer frequency, TF over GST control)","1.07 fold enrichment (6-mer frequency, TF over GST control)","1.08 fold enrichment (6-mer frequency, TF over GST control)","1.01 fold enrichment (6-mer frequency, TF over GST control)","1.03 fold enrichment (6-mer frequency, TF over GST control)","1.09 fold enrichment (6-mer frequency, TF over GST control)","1.06 fold enrichment (6-mer frequency, TF over GST control)","1.11 fold enrichment (6-mer frequency, TF over GST control)","1.11 fold enrichment (6-mer frequency, TF over GST control)","1.17 fold enrichment (6-mer frequency, TF over GST control)","1.04 fold enrichment (6-mer frequency, TF over GST control)","1.03 fold enrichment (6-mer frequency, TF over GST control)","1.06 fold enrichment (6-mer frequency, TF over GST control)",,
CGCGCC,"1.11 fold enrichment (6-mer frequency, TF over GST control)",,"1.01 fold enrichment (6-mer frequency, TF over GST control)","1.03 fold enrichment (6-mer frequency, TF over GST control)","1.03 fold enrichment (6-mer frequency, TF over GST control)","1.06 fold enrichment (6-mer frequency, TF over GST control)","1.05 fold enrichment (6-mer frequency, TF over GST control)","1 fold enrichment (6-mer frequency, TF over GST control)","1.08 fold enrichment (6-mer frequency, TF over GST control)","1.05 fold enrichment (6-mer frequency, TF over GST control)","1.05 fold enrichment (6-mer frequency, TF over GST control)","1.14 fold enrichment (6-mer frequency, TF over GST control)","1.1 fold enrichment (6-mer frequency, TF over GST control)","1.05 fold enrichment (6-mer frequency, TF over GST control)","1.03 fold enrichment (6-mer frequency, TF over GST control)","1.09 fold enrichment (6-mer frequency, TF over GST control)","1.15 fold enrichment (6-mer frequency, TF over GST control)","1 fold enrichment (6-mer frequency, TF over GST control)"
